# Laboratory results as given in ChEMBL document CHEMBL1201862, “PubChem BioAssay data set” (2004).
# Potency and affinity values are given separately.
# Assay: A High Throughput Confirmatory Assay used to Identify Novel Compounds that Inhibit Mycobacterium Tuberculosis in the absence of Glycerol using Purified and Synthesized Compounds (5).
# Assay type: functional; call rule not given here
row,SMILES,IC90
1,CCCc1cc(C(N)=S)ccn1,> 100 µM (active)
2,Cc1[nH]c2ccccc2c1C(=O)COC(=O)c1ccc([N+](=O)[O-])s1,> 68.8 µM (active)
3,CNC(=O)CSc1nc2ccccc2c(=O)[nH]1,> 100 µM (active)
4,Cc1cc(Br)ccc1NC(=O)c1cnc(N2CCN(c3ccccn3)CC2)c2ccccc12,> 100 µM (active)
